Screening results from PubChem.
A selection: hits, their analogues and other compounds. The true share with any hit is near 1.5%.
MbtI inh = inhibitors of Mycobacterium tuberculosis siderophore enzyme MbtI; actives 0.89% (n = 100,000); P9WFX0; purified MbtI enzyme, fluorescence intensity read-out; inhibition, % (concentration not given with the values); AID 493033; in the data active = inhibition mostly above about 56%, no sharp cut-off; inactive = mostly below about 77%
PV pol inh = poliovirus RNA polymerase inhibition. P03300. actives 0.66% (n = 150,000). % elongation, % (compound at 16.7 µg/mL). poliovirus polymerase elongation, fluorescence polarization; active compounds read low. AID 588519; in the data active = % elongation below about 90%
Mtb MenB inh = blocks the Mycobacterium tuberculosis MenB enzyme. AID 540299. MenB enzyme assay, absorbance read-out. inhibition, % (concentration not given with the values). P9WNP5. actives 0.43% (n = 100,000); in the data active = inhibition above about 21%, passing the limit was not always enough
Target sequence (P9WNP5 whole entry, looked up): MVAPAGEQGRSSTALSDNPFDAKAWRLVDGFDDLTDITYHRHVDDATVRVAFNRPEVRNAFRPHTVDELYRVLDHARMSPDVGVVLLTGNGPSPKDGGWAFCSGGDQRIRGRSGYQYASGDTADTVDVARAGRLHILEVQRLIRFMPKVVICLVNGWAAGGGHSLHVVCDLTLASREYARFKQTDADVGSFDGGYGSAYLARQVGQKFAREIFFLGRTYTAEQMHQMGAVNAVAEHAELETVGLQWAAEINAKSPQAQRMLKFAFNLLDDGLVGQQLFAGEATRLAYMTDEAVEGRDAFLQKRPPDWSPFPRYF
Large screens that a line does not name were inactive; ! = not active in a repeat.

N=C1C(c2nc3ccccc3s2)=C(O)CN1N1C(=O)c2ccccc2C1=O	PV pol inh 89
O=C1C2CCCCC2=NN1c1ccccc1 (stereo not given)	MbtI inh 71
O=C(NCc1cccnc1)C1=CCN(S(=O)(=O)c2ccccc2)CC1	none
COc1ccc(-c2ccc(CNCCN3CCOCC3)o2)cc1Cl	Mtb MenB inh 33
CN(CC(=O)O)C(=S)c1ccccc1	MbtI inh 54, PV pol inh 76
CC(O)CNCc1ccc(-c2ccccc2)o1 (stereo not given)	none
CCOC(=O)c1c(N)cc2[nH]c(=S)[nH]c(=O)c2c1-c1ccccc1	none (no result: MbtI inh)
COc1ccc(S(=O)(=O)N2CCCC(c3nc4ccccc4c(=O)[nH]3)C2)cc1 (stereo not given)	none
CCCCCOc1ccc(NC(=O)Cn2c(-c3cncs3)nc3ccccc32)cc1	PV pol inh 89 (no result: MbtI inh, Mtb MenB inh)
COc1ccc(NC(=O)c2c(NC(=O)c3ccncc3)sc3c2CCC(C(C)(C)C)C3)cc1 (stereo not given)	none (no result: MbtI inh, Mtb MenB inh)
O=C(Cc1ccc(-n2c(=S)[nH]c3ccccc3c2=O)cc1)NC1CCCCC1	none
O=C(O)C(CO)NS(=O)(=O)c1ccc(F)cc1 (stereo not given)	none
C/C(=N\NC=O)c1ccccn1	none
Cc1cc2nn(-c3ccc(Cl)cc3)nc2cc1NC(=O)c1ccco1	none
CC1=C(C)C(=O)c2ccccc2C1=O	none
CSc1ccc(C2CC(=O)N3CN(C)CSC3=C2C#N)cc1 (stereo not given)	MbtI inh 92
Cc1ccc(O)c(-c2ccnc3cc(-c4ccc(Cl)cc4)nn23)c1	none (no result: MbtI inh, Mtb MenB inh)
CCOC(=O)c1ccc(OCC(=O)OC)cc1	none
O=C1C=CC(=NS(=O)(=O)c2ccc(F)cc2)C=C1	MbtI inh 98
CCCSc1nc(-c2ccccc2)[nH]c1S(=O)(=O)c1ccc(C)cc1	PV pol inh -16 (no result: MbtI inh, Mtb MenB inh)
O=C(Nc1ccccc1)N(Cc1nnc2n1CCCCC2)c1ccc(I)cc1	PV pol inh 90 (no result: MbtI inh)
O=C(CSc1nnc(Cc2ccccc2)o1)NCC(=O)Nc1ccc(F)c(F)c1F	none
O=c1cc(-c2ccccc2)ss1	MbtI inh 53, PV pol inh 82
Cc1cccc(C)c1NC(=O)C1(N(C)C(=O)Cc2cccs2)CCCCC1	none (no result: PV pol inh, Mtb MenB inh)
Nc1n[nH]c(C2CCCCC2)n1	none
COc1ccccc1CNC(=O)N(C)C	none
CCc1ccc(-n2c(=S)sc3c(=O)n(-c4ccccc4)c(SCC#N)nc32)cc1	none
O=C1CCCN1CO	none (no result: Mtb MenB inh)
Nc1nc(SCC(=O)c2ccc3c(c2)OCCO3)nc(-c2ccccc2)n1	none
CCN1C(=O)C2C=CC=CC2NC1=S (stereo not given)	none
CCN(CC)C(=O)CSc1nnc(-c2ccco2)n1CC1CCCO1 (stereo not given)	none
Cc1cc(OCCn2cc(C(=O)c3cccs3)c3ccccc32)ccc1Cl	none (no result: MbtI inh, Mtb MenB inh)
O=C(CSc1ccccc1Cl)c1cc2ccccc2o1	none (no result: Mtb MenB inh)
CCS(=O)(=O)c1ccc2oc(=O)c(/C=C(\O)c3oc(C)nc3C)nc2c1	none
Cc1ccc(-c2c(CN3CCN(c4cccc(C(F)(F)F)c4)CC3)csc2C)cc1	PV pol inh 89 (no result: MbtI inh, Mtb MenB inh)
CCN1CCCc2cc(O)ccc21	MbtI inh 98 (no result: PV pol inh, Mtb MenB inh)
CC(=O)n1c(/C=C2\C=c3cccc(C)c3=NC2=O)c(O)[nH]c1=S	none
CC(C)(C)C1CCc2onc(C(=O)Nc3sc4c(c3C#N)CCCC4)c2C1 (stereo not given)	PV pol inh 82 (no result: MbtI inh, Mtb MenB inh)
Cc1sc2nc(SCC(=O)c3ccc(O)c(O)c3)[nH]c(=O)c2c1C	none
Cc1cccc(NC(=O)c2cccnc2)c1C	none (no result: MbtI inh)
Cc1nc(-c2c(C)[nH]c3ccccc23)cs1	MbtI inh 87, PV pol inh 89
CCOC(=O)c1nnn(-c2nn3nnnc3c3ccccc23)c1C	Mtb MenB inh 32
Cc1ccc2oc(=O)c(/C=C(\O)CC(C)C)nc2c1	Mtb MenB inh 69
Cc1cc(C)cc(NC(=O)Cn2c(-c3cncs3)nc3ccccc32)c1	none (no result: MbtI inh, Mtb MenB inh)
O=C1CSc2nnc(Cn3nnc4ccccc43)n2N1	MbtI inh 87
CCc1nc2ccc(Oc3ccc4nc(CC)[nH]c4c3)cc2[nH]1	none (no result: PV pol inh, Mtb MenB inh)
CC1(C)CCc2cc(S(=O)(=O)NCc3ccc(S(N)(=O)=O)cc3)ccc2O1	none
COc1ccc(Cl)cc1NC1=NCC(C)S1 (stereo not given)	none
COc1ccc(CCNC(=O)/C=C/c2ccc(F)cc2)cc1OC	none (no result: Mtb MenB inh)
Cc1csc2sc(C(=O)c3ccc(Cl)cc3)c(C)c12	none
C[N+]1(C)C2CCC1CC(OC(=O)C(CO)c1ccccc1)C2 (stereo not given)	MbtI inh 65.0!
C=Cc1ccc2c(c1)N(C)C(=C)S2	MbtI inh 62 (no result: Mtb MenB inh)
O=S(=O)(/N=c1/cc(-c2ccccc2)ss1)c1ccccc1	none (no result: MbtI inh)
O=C(/C=C/c1ccccc1)Oc1nc2ccccc2s1	PV pol inh 85.0 (no result: MbtI inh)
Cn1c(C(=O)N2CCCCC2)cc2sccc21	none
NC(=S)Nc1ccccc1OC(F)(F)F	none
O=C(NCc1ccc(Cl)cc1)c1cc(-c2ccc(F)cc2)nc2ccccc12	none
CC1=C/C(=N\OC(=O)Cc2ccccc2)C(C)=CC1=O	none
Cc1cc(C)nc(Sc2ccc(S(=O)(=O)C(F)F)cc2S(=O)(=O)C(F)F)n1	none
CCc1cccc(-n2c(=O)c3cccnc3n2CC(=O)Nc2ccc(OC)c(Cl)c2)c1	none (no result: MbtI inh, Mtb MenB inh)
N#C/C(=C(/O)CSc1n[nH]c(=O)[nH]c1=O)c1nc2ccccc2[nH]1	MbtI inh 77
Cc1cc(C)c2c(=O)cc(C(F)(F)F)oc2c1	none
O=C(OCc1cc(=O)oc2cc(O)ccc12)c1nc(Cl)ccc1Cl	PV pol inh 88
Cc1cccc(Nc2nc3nonc3nc2N/N=C\c2cccs2)c1C	none
CC(C)n1c(=S)[nH]c2c1c(=O)[nH]c(=O)n2C	MbtI inh 102!
COC(=O)c1cc2cc(Br)ccc2s1	none
C=CCN1C(=O)/C(=C\c2cccs2)SC1=Nc1ccccc1	none (no result: MbtI inh)
COCCN1C(=O)C=CC1=O	MbtI inh 62 (no result: Mtb MenB inh)
NC(=S)c1ccccc1N	PV pol inh 55
Nc1nnnn1CC(=O)OCC(=O)Nc1ccccc1	none (no result: MbtI inh)
CCc1ccc(C(=O)Nc2nncs2)cc1	none
CC(C)C1N=C2c3ccccc3N=C(SCc3cc(=O)n4cc(Br)ccc4n3)N2C1=O (stereo not given)	none
CC(C)(C)C(=O)NCCc1c[nH]c2ccccc12	none (no result: MbtI inh)
O=C(O)CCC(=O)c1cccs1	PV pol inh 82 (no result: Mtb MenB inh)
CC1=C(O)C(=O)C=C2C1=CC=C1[C@@]2(C)CC[C@@]2(C)[C@@H]3C[C@](C)(C(=O)O)CC[C@]3(C)CC[C@]12C	MbtI inh 103
CCCc1n[nH]c(=S)n1N	MbtI inh 69
CCCC(=O)c1ccc2[s+]c3ccccc3[n+](CCCN(C)C)c2c1	PV pol inh 89 (no result: MbtI inh)
Cc1sc2nc[nH]c(=O)c2c1C	MbtI inh 87
CCOC(=O)c1c(N)sc(C(=O)N2CCOCC2)c1C	none (no result: MbtI inh)
CCSc1nc2sc3c(c2c(=O)n1-c1ccccc1)CC(C)(C)OC3	none (no result: PV pol inh, Mtb MenB inh)
CSc1sc(C(=O)Sc2ccccc2)c2c1S(=O)(=O)N(C)c1ccccc1-2	none
CC(C)N1CCCc2cc(CN)ccc21	none (no result: MbtI inh)
O=c1c2c(F)c(F)c(F)c(F)c2on2c3c(cc12)CCCC3	PV pol inh 87
CC1CCc2c(sc(NC(=S)NC(=O)c3ccn(C)n3)c2C(N)=O)C1 (stereo not given)	none
O=C=NC(Cl)(c1ccccc1)C(F)(F)F (stereo not given)	none (no result: MbtI inh, Mtb MenB inh)
CC(C)N1CC(=O)N(c2ccc(F)c(Cl)c2)C1=S	none
Cc1ccc(NC(=O)CCC(=O)c2cccs2)cc1	none
c1ccc(CCCc2nn3c(-c4cccs4)nnc3s2)cc1	none
CC1=CC(=NC#N)C(C)=CC1=NC#N	none
CC(=O)Nc1cc(C(=O)NCc2ccccc2)ccc1Sc1ccc(Cl)cc1	none
C=CCn1c(SCC(=O)c2ccccc2)nc2c(c1=O)C(C)(C)Cc1ccccc1-2	none (no result: MbtI inh)
CN(C)c1nc2cc(Cl)ccc2o1	none (no result: MbtI inh)
CC(C)c1ccc(NC(=O)c2ccc(NC(=O)CCS(=O)(=O)c3cccs3)cc2)cc1	none (no result: MbtI inh, Mtb MenB inh)
COc1ccc(-c2cc(-c3ccccc3)[nH]c(=S)c2C#N)cc1	none (no result: MbtI inh)
